Screens: PubChem, National Center for Advancing Translational Sciences (NCATS)
An excerpt weighted towards active compounds, which were near 2.4% of everything screened.
FEN1 inhibitor: human FEN1 inhibition | Potency, µM (doses to about 114 µM), for inactives: at the highest dose activity change, negative = inhibition, usual class: inhibitors | P39748 | AID 588795 | Recombinant FEN1 flap cleavage, fluorescence, 15 min | hit rate 0.35% among 390,000; also: potency is read from the fitted curve at half-maximal effect; % is scaled to controls: 0 for no effect and ±100 for the full control effect; nearly all actives have a fitted effect of over 65% in size
Target sequence (P39748 whole entry, looked up): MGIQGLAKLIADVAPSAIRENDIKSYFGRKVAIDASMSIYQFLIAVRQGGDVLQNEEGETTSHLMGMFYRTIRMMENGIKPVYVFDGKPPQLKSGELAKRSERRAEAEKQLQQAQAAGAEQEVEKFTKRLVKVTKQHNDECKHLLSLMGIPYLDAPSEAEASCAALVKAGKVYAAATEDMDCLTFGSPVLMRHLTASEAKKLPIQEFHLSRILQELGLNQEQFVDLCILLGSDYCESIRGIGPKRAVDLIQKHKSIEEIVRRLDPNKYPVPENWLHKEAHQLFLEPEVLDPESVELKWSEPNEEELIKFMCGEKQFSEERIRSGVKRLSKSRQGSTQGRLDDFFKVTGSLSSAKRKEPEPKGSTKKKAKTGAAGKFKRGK
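With each library titrated from low to high concentration, compounds met 10 nM FEN1 for 15 min at room temperature before 50 nM substrate was added; readings at 0 and 15 min fed four-parameter Hill curve fits.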
POLI inh: inhibitors of human DNA polymerase iota; hit rate 1% among 390,000; AID 588590; Potency, µM (top dose mostly 115 µM), for the others: at the highest dose activity, negative = inhibition, most hits filed as inhibitors; Q9UNA4; Pol iota fluorescent replication assay, 10 min; also: potency is read from the fitted curve at half-maximal effect
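Pol iota at 10 nM preincubated 15 min with compounds at room temperature; reaction started with fluorescent substrate, 50 nM final. Fluorescence read kinetically at 0 and 10 min; buffer-only wells as negative control.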
WRN helicase inh: blocks human WRN helicase | Q14191 | WRN helicase unwinding, fluorescent forked duplex, kinetic | Potency, µM (series often up to 114 µM), without a hit: at the highest dose activity change, negative = inhibition, actives largely listed as inhibitors | hit rate 0.46% among 360,000; also: potency is read from the fitted curve at half-maximal effect; % is scaled to controls: 0 for no effect and ±100 for the full control effect; nearly all actives have a fitted effect of over 55% in size
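Primary qHTS, 1536-well format. 20 nM WRN + compound, 15 min RT; start with 100 nM forked fluorophore/quencher duplex, 2 mM ATP (final); kinetic read ex 525/em 598 nm.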
POLK inh: blocks human DNA polymerase kappa activity; Q9UBT6; purified Pol kappa, fluorescent DNA synthesis assay, 10 min; Potency, µM (series often up to 107 µM), for inactives: at the top dose activity, negative = inhibition, actives largely listed as inhibitors; AID 588579; hit rate 0.53% among 400,000; also: potency is read from the fitted curve at half-maximal effect; % is scaled to controls: 0 for no effect and ±100 for the full control effect
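Here, compound and 10 nM enzyme are combined for 15 min at room temperature; adding 50 nM substrate (final) starts DNA synthesis, tracked by fluorescence at 0 and 10 min against buffer-only wells.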
Pol eta inh-1: blocks human DNA polymerase eta activity; hit rate 1.2% among 390,000; recombinant Pol eta, fluorescent DNA replication assay; Q9Y253; Potency, µM (titrated, usually from 114 µM), inactives show at the top dose activity change, negative = inhibition, usual class: inhibitors; also: potency is read from the fitted curve at half-maximal effect; % is scaled to controls: 0 for no effect and ±100 for the full control effect
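Pol eta at 10 nM preincubated with compounds 15 min at room temperature; reaction started with fluorescent substrate (50 nM final) and read kinetically at 0 and 10 min.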
Pol beta inh: DNA polymerase beta (human) inhibition | P06746 | Pol beta primer extension/strand displacement, fluorescence kinetic | Potency, µM (series often up to 114 µM), for the others: top-dose activity change, negative = inhibition, actives largely listed as inhibitors | hit rate 1.3% among 340,000 | AID 485314; also: potency is read from the fitted curve at half-maximal effect; % is scaled to controls: 0 for no effect and ±100 for the full control effect
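Enzyme-only controls used 10 nM Pol beta; buffer lacking enzyme served as negative control. Compound preincubated 15 min, then 50 nM substrate added; 0 and 10 min reads at room temperature.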
GALK confirm: galactokinase (human) inhibition, confirmation | hit rate 70% among 150 | AID 2015 | purified GALK, Kinase-Glo ATP depletion luminescence | shares compounds with Pol eta inh-1 | Potency, µM (top dose mostly 115 µM), for inactives: top-dose activity, negative = inhibition, usual class: inhibitors
Redox cycling: redox cycling activity in phenol red-HRP assay; shares compounds with Pol eta inh-1; Phenol red-HRP H2O2 redox cycling, absorbance 600 nm; Potency, µM (highest dose often 115 µM), for the others: at the top dose activity change, negative = H2O2 signal, most hits filed as inhibitors; hit rate 40% among 150
HEK293 tox: counter-screen for GALK inhibitors: HEK293 cell cytotoxicity; Potency, µM (doses to about 46.1 µM), without a hit: at the highest dose activity change, negative = cytotoxicity, most hits filed as inhibitors; AID 2547; shares compounds with Pol eta inh-1; hit rate 10% among 170; HEK-293 viability, ATP luminescence (CellTiter-Glo), 24/48 h; also: potency is read from the fitted curve at half-maximal effect; % is scaled to controls: 0 for no effect and ±100 for the full control effect
Pol eta inh-2: Pol eta (human) inhibition, cherry-pick confirmation; Potency, µM, actives largely listed as inhibitors; shares compounds with Pol eta inh-1; Pol eta primer extension, TAMRA/BHQ fluorescence, 10 min; AID 720502; hit rate 64% among 2,600; also: potency is read from the fitted curve at half-maximal effect
* hit, by the source's call; ? = inconclusive; . = not tested or not shown; ! = a repeat was not active; [ ] = another dose, or the depositor's remark. Calls follow the shape of the dose curve; as a rule, active = well fitted curve in the direction sought with a large enough effect; inconclusive = small, poorly fitted or top-dose-only effect, or another doubt; inactive = no such curve, though single readings can be large; an effect the other way counts as inactive or inconclusive.

SMILES | FEN1 inhibitor | POLI inh | WRN helicase inh | POLK inh | Pol eta inh-1 | Pol beta inh | Pol eta inh-2 | others
CCCN1CNc2c(c(=O)[nH]c(=S)n2CCc2ccc(OC)cc2OC)C1 | -5.7% | 21.6% | . | 1.5% | . | . | .
O=C(Nc1ccc(Br)cc1)c1cc(S(=O)(=O)N2CCc3ccccc32)ccc1F | 1.7% | -28.4% | . | -1.3%[60.1 µM] | -18.2% | 2.2% | .
NC(=O)c1ccsc1NC(=O)c1ccc([N+](=O)[O-])o1 | ? | 50.1µM* | -8.9%[11.6 µM] | 79.4µM* | 44.7µM* | . | ?
Oc1ccc(NCc2ccc(OCc3ccccc3)cc2)cc1 | ? | 10µM* | -4.9%[11.6 µM] | ? | 79.4µM*! | 2.0% | ?
Cc1nnc(NS(=O)(=O)c2ccc(N=Nc3ccc(N)nc3N)cc2)s1 | ? | 15.8µM* | ? | 79.4µM* | 20µM* | . | 47.8*
Cc1cc(C=C2C(=O)c3ccccc3C2=O)c(C)n1-c1ccc(C(=O)O)cc1 | ? | 35.5µM* | ? | ? | 25.1µM* | ? | ?
CCc1ccc(NC(=O)Cn2c(=O)n(Cc3ccco3)c(=O)c3cccnc32)cc1 | 14.8% | -20.0% | . | -1.8% | 0.4% | -1.4% | .
CCOC(=O)c1ccc(NC2=CC(=O)C(=O)c3ccccc32)cc1 | -8.5% | ? | -26.4%[57.1 µM] | -6.4% | 35.5µM* | 3.4% | ?
O=c1c(-c2cc(F)cc(F)c2)nc2cnc(N3CCOCC3)nc2n1Cc1cccs1 | . | . | . | 0.9%[60.1 µM] | . | . | .
CCCc1nc2scc(-c3ccccc3)c2c(=O)n1N | 16.6% | 2.0%[58.9 µM] | -1.8% | -6.1% | -10.3% | -4.3% | .
O=C(O)CCN1CCc2ccccc21 | -10.0% | ? | -13.9%[57.1 µM] | ? | 17.8µM* | ? | ?
COc1ccc(NC(=O)c2ccco2)cc1NC(=O)c1ccc(C)cc1 | -2.8% | 9.5% | -1.1% | -3.9% | -15.4% | 25.2% | .
O=C(Cn1c(=O)n(Cc2ccco2)c(=O)c2sc3ccccc3c21)Nc1ccc(F)cc1F | 23.6% | 27.7% | . | 3.3% | -1.2% | 34.3% | .
Cc1c(OC(C)C(=O)NC(Cc2c[nH]c3ccc(O)cc23)C(=O)O)ccc2c1oc(=O)c1ccccc12 (centres undefined) | ? | 44.7µM* | ? | ? | 20µM* | 2.51µM* | ?
Cc1cccc(NC(=S)NC(=O)/C=C/c2ccco2)c1 | -24.6% | 20µM* | ? | 79.4µM* | 50.1µM* | 31.6µM* | ?
